Paper PMC7862700, “An all-to-all approach to the identification of sequence-specific readers for epigenetic DNA modifications on cytosine”

Tests used:
Assay in all cases: DAPPL (digital affinity profiling via proximity ligation, sequencing); 10 mM Tris-HCl pH 7.5, 50 mM NaCl, 1 mM DTT, 4% glycerol, room temperature, 30 min; GST-TFs on glutathione beads, 16-mer random dsDNA library, 0.1% formaldehyde crosslink after washing; high values mean tight binding
Conditions in all cases: protein: recombinant; tags: N-terminal GST; dsDNA, one strand shown
[1] = molecular target: T1, FEV (Homo sapiens, UniProt Q99581 1-238)
T1 sequence: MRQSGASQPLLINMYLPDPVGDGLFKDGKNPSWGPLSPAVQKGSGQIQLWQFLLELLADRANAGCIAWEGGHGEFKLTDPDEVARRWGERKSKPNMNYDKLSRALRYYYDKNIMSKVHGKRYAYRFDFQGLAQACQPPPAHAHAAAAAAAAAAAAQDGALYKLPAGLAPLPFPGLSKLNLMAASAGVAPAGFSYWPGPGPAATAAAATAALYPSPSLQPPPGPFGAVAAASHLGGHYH
In short: (§1)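 A tag-only sample was pooled with DNA-barcoded human transcription factors that had been expressed in yeast as GST fusions and captured on glutathione beads. The pools were incubated for 30 min at room temperature with 200 nmole of a random double-stranded 16-mer DNA library in Tris/NaCl/DTT/glycerol buffer, then washed, crosslinked with 0.1% formaldehyde, proximity-ligated (BsaI/T4 ligase, 1 h, 37 °C), PCR-amplified and sequenced on an Illumina NextSeq500. Binding signal is each hexamer's read frequency for a factor divided by its frequency for the tag-only sample.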

[2] = molecular target: ETV5 (Homo sapiens, UniProt P41161 1-510)
In short: as §1

[3] = molecular target: T2, SPIC (Homo sapiens, UniProt Q8N5J4 1-248)
T2 sequence: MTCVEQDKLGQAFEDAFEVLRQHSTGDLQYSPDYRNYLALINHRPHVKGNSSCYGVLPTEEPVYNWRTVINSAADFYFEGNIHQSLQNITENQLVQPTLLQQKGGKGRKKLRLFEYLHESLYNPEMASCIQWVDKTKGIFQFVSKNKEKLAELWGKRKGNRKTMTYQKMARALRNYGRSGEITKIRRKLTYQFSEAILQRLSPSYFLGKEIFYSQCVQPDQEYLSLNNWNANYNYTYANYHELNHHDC
In short: as §1

[4] = molecular target: ELF4 (Homo sapiens, UniProt Q99607 1-663)
In short: as §1

[5] = molecular target: T3, ELK4 (Homo sapiens, UniProt P28324-2 1-405)
T3 sequence: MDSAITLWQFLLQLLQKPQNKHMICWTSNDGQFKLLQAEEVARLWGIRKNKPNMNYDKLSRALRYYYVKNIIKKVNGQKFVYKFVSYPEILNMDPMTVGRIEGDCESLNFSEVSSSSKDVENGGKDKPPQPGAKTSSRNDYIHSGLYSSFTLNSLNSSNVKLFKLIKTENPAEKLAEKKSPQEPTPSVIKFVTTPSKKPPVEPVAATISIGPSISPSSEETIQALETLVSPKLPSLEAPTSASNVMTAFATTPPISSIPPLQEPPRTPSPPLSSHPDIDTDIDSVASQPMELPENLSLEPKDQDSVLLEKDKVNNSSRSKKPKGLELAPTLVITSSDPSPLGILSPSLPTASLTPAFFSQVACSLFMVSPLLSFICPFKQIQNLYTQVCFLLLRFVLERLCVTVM
In short: as §1

[6] = molecular target: T4, ETV2 (Homo sapiens, UniProt O00321 1-342)
T4 sequence: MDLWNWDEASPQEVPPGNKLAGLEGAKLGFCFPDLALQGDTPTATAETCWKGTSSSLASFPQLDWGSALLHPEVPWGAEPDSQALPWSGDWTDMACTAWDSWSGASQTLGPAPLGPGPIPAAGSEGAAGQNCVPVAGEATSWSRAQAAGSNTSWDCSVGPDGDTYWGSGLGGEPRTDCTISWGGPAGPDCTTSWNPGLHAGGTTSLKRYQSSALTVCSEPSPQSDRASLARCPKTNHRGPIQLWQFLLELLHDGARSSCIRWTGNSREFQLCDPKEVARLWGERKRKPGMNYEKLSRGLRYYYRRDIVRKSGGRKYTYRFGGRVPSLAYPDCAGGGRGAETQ
In short: as §1

[7] = molecular target: T5, ELF3 (Homo sapiens, UniProt P78545 1-371)
T5 sequence: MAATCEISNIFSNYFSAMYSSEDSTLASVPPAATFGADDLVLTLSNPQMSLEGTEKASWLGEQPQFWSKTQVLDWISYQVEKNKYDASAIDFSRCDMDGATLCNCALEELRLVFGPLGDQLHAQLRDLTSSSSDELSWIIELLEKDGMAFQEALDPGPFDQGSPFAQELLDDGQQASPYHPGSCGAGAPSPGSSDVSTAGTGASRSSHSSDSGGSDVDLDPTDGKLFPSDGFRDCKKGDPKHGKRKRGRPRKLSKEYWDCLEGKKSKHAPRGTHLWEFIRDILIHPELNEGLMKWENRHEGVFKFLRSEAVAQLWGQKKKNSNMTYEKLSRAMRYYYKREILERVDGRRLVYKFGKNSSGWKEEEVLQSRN
In short: as §1

[8] = molecular target: ETV1 (Homo sapiens, UniProt P50549 1-477)
In short: as §1

[9] = molecular target: T6, ERF (Homo sapiens, UniProt P50548 1-548)
T6 sequence: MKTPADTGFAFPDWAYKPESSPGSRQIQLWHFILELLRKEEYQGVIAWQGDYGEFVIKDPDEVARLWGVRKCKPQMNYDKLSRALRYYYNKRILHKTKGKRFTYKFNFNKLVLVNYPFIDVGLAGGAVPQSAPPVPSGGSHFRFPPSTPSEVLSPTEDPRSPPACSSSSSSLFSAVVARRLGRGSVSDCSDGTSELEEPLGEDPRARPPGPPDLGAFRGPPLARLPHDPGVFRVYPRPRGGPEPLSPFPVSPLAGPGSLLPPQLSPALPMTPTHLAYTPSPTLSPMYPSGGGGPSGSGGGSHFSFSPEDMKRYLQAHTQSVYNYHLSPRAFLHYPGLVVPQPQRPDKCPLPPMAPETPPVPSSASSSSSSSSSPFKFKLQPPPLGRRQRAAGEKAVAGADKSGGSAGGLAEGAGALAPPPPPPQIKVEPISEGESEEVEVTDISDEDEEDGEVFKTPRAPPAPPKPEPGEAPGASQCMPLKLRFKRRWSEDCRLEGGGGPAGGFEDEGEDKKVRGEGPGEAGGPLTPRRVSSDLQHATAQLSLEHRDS
In short: as §1

[10] = molecular target: T7, ETV3L (Homo sapiens, UniProt Q6ZN32 1-361)
T7 sequence: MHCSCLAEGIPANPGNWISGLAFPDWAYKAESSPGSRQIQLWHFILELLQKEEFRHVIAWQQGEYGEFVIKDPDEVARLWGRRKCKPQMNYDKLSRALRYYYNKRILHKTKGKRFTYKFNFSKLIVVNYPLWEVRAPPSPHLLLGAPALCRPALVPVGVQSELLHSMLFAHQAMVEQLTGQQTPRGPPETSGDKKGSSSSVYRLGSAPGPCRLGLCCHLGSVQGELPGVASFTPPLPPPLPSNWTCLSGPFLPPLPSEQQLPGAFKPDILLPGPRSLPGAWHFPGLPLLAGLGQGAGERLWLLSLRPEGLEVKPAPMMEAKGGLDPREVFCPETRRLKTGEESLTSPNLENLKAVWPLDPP
In short: as §1

[11] = molecular target: T8, ETS2 (Homo sapiens, UniProt P15036 1-469)
T8 sequence: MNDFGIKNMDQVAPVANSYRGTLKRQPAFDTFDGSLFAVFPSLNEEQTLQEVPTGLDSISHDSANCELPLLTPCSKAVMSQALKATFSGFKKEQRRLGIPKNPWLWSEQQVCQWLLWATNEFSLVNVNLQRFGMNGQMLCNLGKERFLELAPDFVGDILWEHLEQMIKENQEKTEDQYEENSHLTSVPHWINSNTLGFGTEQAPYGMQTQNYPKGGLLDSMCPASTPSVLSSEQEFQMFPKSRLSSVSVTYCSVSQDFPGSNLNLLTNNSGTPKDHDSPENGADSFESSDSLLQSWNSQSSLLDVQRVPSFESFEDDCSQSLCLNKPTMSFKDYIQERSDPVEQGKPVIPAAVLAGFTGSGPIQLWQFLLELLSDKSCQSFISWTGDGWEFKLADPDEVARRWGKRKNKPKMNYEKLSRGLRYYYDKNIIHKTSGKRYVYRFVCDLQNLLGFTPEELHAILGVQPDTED
In short: as §1

[12] = molecular target: T9, SPDEF (Homo sapiens, UniProt O95238 1-335)
T9 sequence: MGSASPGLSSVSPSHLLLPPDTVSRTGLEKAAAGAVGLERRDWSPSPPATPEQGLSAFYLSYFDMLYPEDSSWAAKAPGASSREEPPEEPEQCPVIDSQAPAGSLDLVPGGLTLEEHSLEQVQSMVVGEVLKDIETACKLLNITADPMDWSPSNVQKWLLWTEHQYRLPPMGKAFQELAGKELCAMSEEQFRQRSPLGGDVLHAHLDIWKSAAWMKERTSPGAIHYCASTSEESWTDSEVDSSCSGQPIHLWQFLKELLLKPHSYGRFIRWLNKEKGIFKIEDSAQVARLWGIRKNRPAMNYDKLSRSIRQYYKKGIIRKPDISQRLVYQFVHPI
In short: as §1

[13] = molecular target: T10, ETV7 (Homo sapiens, UniProt Q9Y603 1-341)
T10 sequence: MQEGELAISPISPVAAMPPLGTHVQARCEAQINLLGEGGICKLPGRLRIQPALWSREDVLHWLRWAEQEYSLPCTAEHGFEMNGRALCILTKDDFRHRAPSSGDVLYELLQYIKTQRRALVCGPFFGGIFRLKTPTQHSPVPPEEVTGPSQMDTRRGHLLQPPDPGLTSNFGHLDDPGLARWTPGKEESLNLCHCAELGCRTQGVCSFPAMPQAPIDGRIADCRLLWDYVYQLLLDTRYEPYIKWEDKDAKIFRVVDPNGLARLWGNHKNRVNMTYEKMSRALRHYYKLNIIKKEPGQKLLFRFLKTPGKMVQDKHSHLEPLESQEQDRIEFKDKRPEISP
In short: as §1

[14] = molecular target: T11, ELF5 (Homo sapiens, UniProt Q9UKW6-2 1-255)
T11 sequence: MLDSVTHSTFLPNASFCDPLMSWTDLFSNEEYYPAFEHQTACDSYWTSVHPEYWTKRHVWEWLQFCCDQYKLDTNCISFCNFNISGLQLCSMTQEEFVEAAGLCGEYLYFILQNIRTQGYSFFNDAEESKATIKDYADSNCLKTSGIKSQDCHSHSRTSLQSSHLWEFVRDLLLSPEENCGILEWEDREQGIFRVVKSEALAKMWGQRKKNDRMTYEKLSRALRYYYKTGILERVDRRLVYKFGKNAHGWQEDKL
In short: as §1

[15] = molecular target: T12, ETV3 (Homo sapiens, UniProt P41162-2 1-143)
T12 sequence: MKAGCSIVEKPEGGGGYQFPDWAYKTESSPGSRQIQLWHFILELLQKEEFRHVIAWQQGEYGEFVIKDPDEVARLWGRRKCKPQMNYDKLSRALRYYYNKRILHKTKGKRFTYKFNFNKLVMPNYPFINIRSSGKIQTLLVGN
In short: as §1

[16] = molecular target: ETV6 (Homo sapiens, UniProt P41212 1-452)
In short: as §1

Sequence of ETV1 (P50549 whole entry): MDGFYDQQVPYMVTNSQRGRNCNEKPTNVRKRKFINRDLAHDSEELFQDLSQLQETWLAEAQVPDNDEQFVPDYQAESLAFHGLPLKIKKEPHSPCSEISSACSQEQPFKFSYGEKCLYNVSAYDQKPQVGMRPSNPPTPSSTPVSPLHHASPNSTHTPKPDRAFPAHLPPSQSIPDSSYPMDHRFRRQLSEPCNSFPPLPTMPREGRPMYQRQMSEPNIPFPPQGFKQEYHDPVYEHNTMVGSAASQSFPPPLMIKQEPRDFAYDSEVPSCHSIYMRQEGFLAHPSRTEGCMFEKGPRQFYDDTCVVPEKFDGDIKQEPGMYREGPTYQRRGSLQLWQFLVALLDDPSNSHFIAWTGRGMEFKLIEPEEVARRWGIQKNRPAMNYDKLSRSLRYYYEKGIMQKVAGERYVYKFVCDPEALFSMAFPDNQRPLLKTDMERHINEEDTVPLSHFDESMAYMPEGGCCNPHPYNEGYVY
Sequence of ETV6 (P41212 whole entry): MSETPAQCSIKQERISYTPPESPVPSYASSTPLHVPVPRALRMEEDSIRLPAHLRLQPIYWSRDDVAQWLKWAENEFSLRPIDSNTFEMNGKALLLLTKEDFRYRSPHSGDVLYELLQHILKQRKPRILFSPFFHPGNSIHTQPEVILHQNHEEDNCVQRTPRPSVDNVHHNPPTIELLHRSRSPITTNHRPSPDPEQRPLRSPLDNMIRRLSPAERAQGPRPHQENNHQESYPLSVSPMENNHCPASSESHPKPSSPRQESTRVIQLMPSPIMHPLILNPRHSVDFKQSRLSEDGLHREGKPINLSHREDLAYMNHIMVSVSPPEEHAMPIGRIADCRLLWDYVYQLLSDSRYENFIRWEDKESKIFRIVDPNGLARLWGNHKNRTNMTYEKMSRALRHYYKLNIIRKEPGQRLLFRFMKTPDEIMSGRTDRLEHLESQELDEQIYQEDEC
Sequence of ETV5 (P41161 whole entry): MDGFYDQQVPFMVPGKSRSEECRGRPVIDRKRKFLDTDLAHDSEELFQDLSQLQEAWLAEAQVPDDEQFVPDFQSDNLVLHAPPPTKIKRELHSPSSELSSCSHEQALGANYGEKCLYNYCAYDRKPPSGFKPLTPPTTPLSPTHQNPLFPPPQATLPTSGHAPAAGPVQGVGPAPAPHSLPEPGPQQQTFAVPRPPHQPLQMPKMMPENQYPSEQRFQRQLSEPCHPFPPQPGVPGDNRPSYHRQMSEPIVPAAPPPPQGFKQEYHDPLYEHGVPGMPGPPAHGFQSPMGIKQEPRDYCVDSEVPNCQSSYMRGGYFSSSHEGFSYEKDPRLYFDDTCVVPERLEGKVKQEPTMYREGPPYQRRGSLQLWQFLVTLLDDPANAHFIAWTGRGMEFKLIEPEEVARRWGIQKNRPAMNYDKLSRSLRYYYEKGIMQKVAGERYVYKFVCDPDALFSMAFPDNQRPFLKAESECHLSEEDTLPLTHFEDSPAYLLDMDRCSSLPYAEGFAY
Sequence of ELF4 (Q99607 whole entry): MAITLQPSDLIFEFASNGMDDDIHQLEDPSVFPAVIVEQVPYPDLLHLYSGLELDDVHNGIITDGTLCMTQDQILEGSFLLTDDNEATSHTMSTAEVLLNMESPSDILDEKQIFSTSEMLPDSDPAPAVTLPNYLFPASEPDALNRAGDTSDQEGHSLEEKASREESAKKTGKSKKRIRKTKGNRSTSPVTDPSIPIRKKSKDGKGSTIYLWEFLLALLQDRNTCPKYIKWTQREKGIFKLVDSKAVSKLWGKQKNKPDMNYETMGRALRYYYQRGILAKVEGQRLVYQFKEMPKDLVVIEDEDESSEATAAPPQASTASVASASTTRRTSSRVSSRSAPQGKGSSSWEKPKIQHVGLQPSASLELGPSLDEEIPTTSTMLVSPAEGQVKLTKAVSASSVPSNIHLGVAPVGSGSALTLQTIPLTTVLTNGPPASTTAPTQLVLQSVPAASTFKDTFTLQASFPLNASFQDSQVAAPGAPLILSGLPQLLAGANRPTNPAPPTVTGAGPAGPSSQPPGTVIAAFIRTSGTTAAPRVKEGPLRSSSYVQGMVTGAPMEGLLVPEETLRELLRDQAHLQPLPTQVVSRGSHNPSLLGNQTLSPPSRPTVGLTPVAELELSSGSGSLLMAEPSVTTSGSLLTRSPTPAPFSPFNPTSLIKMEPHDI

Sequence | binding signal [1] | binding signal [2] | binding signal [3] | binding signal [4] | binding signal [5] | binding signal [6] | binding signal [7] | binding signal [8] | binding signal [9] | binding signal [10] | binding signal [11] | binding signal [12] | binding signal [13] | binding signal [14] | binding signal [15] | binding signal [16]
CCATCC | 1.3 fold enrichment (6-mer frequency, TF over GST control) | 1.27 fold enrichment (6-mer frequency, TF over GST control) | 1.33 fold enrichment (6-mer frequency, TF over GST control) | 1.27 fold enrichment (6-mer frequency, TF over GST control) | 1.19 fold enrichment (6-mer frequency, TF over GST control) | 1.19 fold enrichment (6-mer frequency, TF over GST control) | 1.12 fold enrichment (6-mer frequency, TF over GST control) | 1.24 fold enrichment (6-mer frequency, TF over GST control) | 1.12 fold enrichment (6-mer frequency, TF over GST control) | 1.31 fold enrichment (6-mer frequency, TF over GST control) | 1.23 fold enrichment (6-mer frequency, TF over GST control) | 1.56 fold enrichment (6-mer frequency, TF over GST control) | 1.24 fold enrichment (6-mer frequency, TF over GST control) | 1.3 fold enrichment (6-mer frequency, TF over GST control) | 1.27 fold enrichment (6-mer frequency, TF over GST control) | 1.2 fold enrichment (6-mer frequency, TF over GST control)
GCTACA | 1.22 fold enrichment (6-mer frequency, TF over GST control) | 1.18 fold enrichment (6-mer frequency, TF over GST control) | 1.33 fold enrichment (6-mer frequency, TF over GST control) | 1.18 fold enrichment (6-mer frequency, TF over GST control) | 1.24 fold enrichment (6-mer frequency, TF over GST control) | 1.17 fold enrichment (6-mer frequency, TF over GST control) | 1.27 fold enrichment (6-mer frequency, TF over GST control) | 1.13 fold enrichment (6-mer frequency, TF over GST control) | 1.2 fold enrichment (6-mer frequency, TF over GST control) | 1.29 fold enrichment (6-mer frequency, TF over GST control) | 1.17 fold enrichment (6-mer frequency, TF over GST control) | 1.25 fold enrichment (6-mer frequency, TF over GST control) | 1.18 fold enrichment (6-mer frequency, TF over GST control) | 1.19 fold enrichment (6-mer frequency, TF over GST control) | 1.17 fold enrichment (6-mer frequency, TF over GST control) | 1.17 fold enrichment (6-mer frequency, TF over GST control)
